The results in this text go back to PubChem BioAssay (NCI).

Several values for one entry are separate records, joined by “and”; a condition that tells them apart may be missing. Equal values may be shown once. This is part of a sample that, as a whole, favours compounds with a hit. Of some 83,000 tested, about 20% had one in any assay.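 Assay: single dose, 48 h. Readout: percent growth (0 = no net growth; negative = cell death). Active: <10.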 Activity calls are given as the source filed them.

The assay concerns HL-60(TB) leukemia. Put plainly: NCI-60 one-dose screen, 48 h (100 = growth as untreated, 0 = no growth, -100 = all killed). As to conditions: 10 µM unless noted.
In the case of `Cc1nc2cncc(C#Cc3cncc(C(=O)Nc4ccc(CN5CCN(C)CC5)c(C(F)(F)F)c4)c3)c2nc1C`, the growth was -8.15% (active).

For `CCCCCCNC(=O)Oc1ccc(/C(=C(\C)c2ccc(Cl)cc2)c2ccc(OCCN3CCCCC3)cc2)cc1`, the growth was -18.5% (active). Then `COc1cc(CSc2nc3ccc(Cl)cc3c(=O)n2Cc2ccccc2)cc(OC)c1OC`, with 14.7% (inactive); and `O=C(N=Nc1c(O)[nH]c2ccc(F)cc12)c1cc2ccccc2[nH]1`, with 79.3% (inactive); and `Cc1ccc(C(=O)c2ccc(C)cc2)cc1`, with 92.5% (inactive) and 98.6% (inactive). Then `CCC(=O)Oc1ccc(OCc2ccccc2)cc1`, with 35.9% (inactive) and 84.2% (inactive); and `COC(=O)[C@H](CC(C)C)NC(=O)NC(=O)NC(=O)CI`, with 50.7% (inactive); and `O=C(/C=C/c1ccc(C(F)(F)F)cc1)c1ccc(Nc2nc(NCCO)nc(N3CCOCC3)n2)cc1`, with 15.4% (inactive).

Turning to `CCn1c(=S)sc2c(Nc3ccc(F)cc3)nc(-c3cccnc3)nc21`, the growth is 81.7% (inactive). Turning to `COc1ccc(/C=C/c2nnc(/C=C/c3ccc(OC)c(OC)c3)o2)cc1OC`, the growth was 12.1% (inactive). Then `O=C1/C(=C/c2ccccc2[N+](=O)[O-])Cc2ccccc21`, with 31.7% (inactive) and 63.7% (inactive). The figure for `O=C(CCCCC(=O)N/N=C\c1ccccc1O)N/N=C\c1ccccc1O` is 4.44% (active). Then `COc1ccc2cc(/C=C3\N=C(c4cc(OC)c(OC)c(OC)c4)OC3=O)c(OC)nc2c1`, with 95.3% (inactive); and `C/C=C(\C)C(C(=O)NC1CCCCC1)N(C(=O)C1CCc2cc(F)ccc2O1)c1ccc(Cl)cc1` (centres undefined), with 97.8% (inactive); and `CCN(CC)c1ccc(N=O)cc1`, with 33.1% (inactive).

As for `CC(=O)OC[C@]1(C)C=C2C(=O)[C@](C)(O)C3(CC3)C(C)=C2[C@H]1OC(C)=O`, the growth was 96.4% (inactive). `CC(C)[C@@H]1CC[C@@H]2[C@@H]1[C@H](OC(=O)/C=C/c1ccccc1)[C@]1(C(C)C)C[C@@H](OC(=O)CO)[C@@]2(C)O1`: the growth is 84.6% (inactive). For the compound `CC(C)(C)N1CCC1CN` (centres undefined), the growth was 125% (inactive). Then `Cc1ccc(NCSc2ccc(Cl)cc2)cc1`, with 3% (active) and 22.5% (inactive); and `CCN1C(=O)N(CC)C2C1NN=c1s/c(=C3\C(=O)N(C(C)C)c4ccccc43)c(=O)n12` (centres undefined), with -22.6% (active).

Consider `O=C(Nc1cccc(-n2cc(-c3ccncc3)c(-c3ccc(Cl)c(O)c3)n2)c1)Nc1ccc(Cl)c(Cl)c1`, for which the growth is -6.98% (active). For the compound `O=C(Nc1ccc(Oc2cccc(F)c2)c(Cl)c1)c1cccnc1`, the growth was 12.1% (inactive). Then `C#Cc1cccc(NC(=O)Nc2ccc(NC(=O)CCl)cc2)c1`, with 0.172% [8.25 µM] (active); and `COc1ccc(/C=c2\sc3n(c2=O)C2C(NN=3)N(C)C(=O)N2C)cc1` (centres undefined), with -47.5% (active). The figure for `Cc1cc2c([nH]1)CSc1cc(S(=O)(=O)c3ccccc3)c(=O)[nH]c1-2` is 27.7% [100 µM] (inactive); for `Cc1ccc(S(=O)(=O)OCCN(CCOS(=O)(=O)c2ccc(C)cc2)c2c[nH]c(=O)[nH]c2=O)cc1` it is 99.2% (inactive); for `COC(=O)c1ccc(C(=O)Nc2ccccc2N)cc1` it is -18.5% (active).

For `COc1ccccc1/C=C/C(=O)/C=C/c1ccccc1O`, the growth is -5.37% (active).

`CN1CCN(Cc2ccc(NC(=O)c3cncc(C#Cc4cnc(N)c5ccccc45)c3)cc2C(F)(F)F)CC1`: the growth is -46.3% (active).

Regarding `COc1cc2ncnc(-n3ncc4cc(NC(=O)Nc5ccc(Cl)c(Cl)c5)ccc43)c2cc1OC`, the growth was 15.3% (inactive).

`CC(=O)Nc1cc(S(=O)(=O)O)cc2cc(S(=O)(=O)O)c(N=Nc3ccccc3)c(O)c12`: the growth was 109% (inactive) and 94.3% (inactive).

With `CN1[C@@H]2CC[C@H]1/C(=C\c1ccccc1)C(=O)/C2=C/c1ccccc1`, the growth is 37% (inactive). Then `CCOC(=O)c1sc2ncnc(Nc3ccc4c(cnn4C(=O)Nc4ccc(C)c(Cl)c4)c3)c2c1C`, with 95.3% (inactive); and `O=C(Nc1ccc(Oc2ccc(Nc3nc4ccccc4s3)cc2)cc1)Nc1ccc(Cl)c(Cl)c1`, with 21.1% (inactive); and `COc1cc(Nc2c(C#N)cnc3cc(OCCCN4CCN(C)CC4)c(OC)cc23)c(Cl)cc1Cl`, with 6.54% (active). The figure for `Cc1c[n+](Cc2ccc3ccccc3c2)cn1Cc1ccc2ccccc2c1` is -56.3% (active). The figure for `COc1ccc(-c2nc3cc(C(=O)NCc4ccccc4)ccc3n2C2CCCCC2)cc1` is 71.1% (inactive). Turning to `CCN(CC)S(=O)(=O)c1ccc(OC)c(NC(=O)c2[nH]c(C)c3c2CCCCC3=O)c1`, the growth was 4.18% (active). Regarding `Clc1ccc(C2c3ccccc3-c3nccn32)c(Cl)c1` (centres undefined), the growth was 48.6% (inactive).
